IMPase Li cell – IMPase inhibition in cells with lithium potentiation; CHO-M1 cells, IP1 TR-FRET (IP-One), carbachol + lithium; Potency, µM (top dose mostly 59.4 µM), for inactives: top-dose activity, negative = IMPase inhibition, most hits filed as inhibitors; 0.35% of 210,000 active; active = well fitted inhibition curve with a large enough effect; inconclusive = small, poorly fitted or top-dose-only effect; inactive = no such curve, though single readings can be large or run the other way;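 also: IP1 builds up when IMPase is blocked and the TR-FRET signal falls; potency is read from the fitted curve at half-maximal effect; plate controls were basal vehicle for no effect and high inhibitor control for full effect; nearly all actives have a fitted effect of over 50% in size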
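CHO cells stably expressing M1 receptor (2000/well) were cultured 16–30 h, then exposed to compounds with a small lithium addition for 30 min at 37C. IP1 was measured by TR-FRET competition; AC50 from Hill fits.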
HPGD block – blocks human HPGD enzyme activity; P15428; purified HPGD, NADH fluorescence kinetic, PGE2 substrate; Potency, µM, inactives show at the top dose activity change, negative = inhibition, most hits filed as inhibitors; 4.3% of 150,000 active; also: potency is read from the fitted curve at half-maximal effect
Target sequence (P15428 whole entry, looked up): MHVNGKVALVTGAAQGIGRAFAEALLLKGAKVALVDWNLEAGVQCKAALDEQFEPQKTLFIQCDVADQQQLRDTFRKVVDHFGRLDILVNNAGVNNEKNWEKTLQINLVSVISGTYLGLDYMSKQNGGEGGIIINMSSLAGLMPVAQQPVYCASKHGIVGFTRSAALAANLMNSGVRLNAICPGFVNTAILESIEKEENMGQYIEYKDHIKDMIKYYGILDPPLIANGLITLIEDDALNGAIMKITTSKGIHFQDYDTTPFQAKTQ
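NADH formation kinetics: reaction with 30 uM PGE2 and 1 mM NAD+ (final), 20 nM enzyme, Tris-HCl pH 8 with Tween 20, after 15 min compound preincubation at room temperature. Fluorescence change, last versus first of five reads.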
PNC assembly inh – blocks assembly of the perinucleolar compartment; PC3M PTB-GFP, PNC prevalence imaging, 16 h; stronger effect = lower value; activity change (PNC), negative = inhibition, % at 10 µM; 3.1% of 140,000 active; AID 2417;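 active = readout at or below -70, meaning at least 70% loss of cells showing the perinucleolar compartment, a nuclear body marking cancer cells; inconclusive = readout between -30 and a set limit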;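 also: plate controls were DMSO wells for no effect and camptothecin positive control wells for full effect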
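Read-out is percentage of cells bearing a perinucleolar compartment, from automated 20x imaging of fixed, Hoechst-stained PC3M PTB-GFP cells. Cells were seeded 4 h, then exposed 16 h to compound (23 nl of library stock) in duplicate plates.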
ALDH1A1 block – ALDH1A1 (human) enzyme inhibition; Purified ALDH1A1, NADH fluorescence, propionaldehyde substrate; Potency, µM (doses to about 75.3 µM), without a hit: top-dose activity, negative = inhibition, usual class: inhibitors; 7.3% of 220,000 active; AID 1030;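 also: potency is read from the fitted curve at half-maximal effect; plate controls were no enzyme wells and a reference inhibitor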
IMPase inh – membrane-permeable compound that blocks inositol monophosphatase; P97697; CHO-M1 cells, IP1 accumulation, HTRF TR-FRET ratio; inhibition (IP1 accumulation), % at 46.1 µM; 120,000 tested, under 10 active; AID 901; active = well fitted curve in the direction sought with a large enough effect in the signal ratio, not every such curve was filed as active; inconclusive = small, poorly fitted or top-dose-only effect, or a change in a side signal; inactive = no such curve, though single readings can be large or run the other way; the % refers to the signal ratio;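 also: cells stimulated with carbachol in lithium chloride buffer; plate controls were DMSO basal wells for no effect and reference inhibitor wells for full effect; higher means more IMPase inhibition seen as more IP1 and lower FRET ratio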
Target sequence (P97697 whole entry, looked up): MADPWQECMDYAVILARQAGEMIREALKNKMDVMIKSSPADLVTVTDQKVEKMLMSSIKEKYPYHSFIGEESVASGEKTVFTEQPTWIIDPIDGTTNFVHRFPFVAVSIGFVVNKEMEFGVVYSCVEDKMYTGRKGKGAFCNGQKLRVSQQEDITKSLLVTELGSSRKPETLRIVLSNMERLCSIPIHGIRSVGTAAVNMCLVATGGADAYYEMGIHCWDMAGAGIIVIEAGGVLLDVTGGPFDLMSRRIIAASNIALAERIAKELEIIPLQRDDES
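In this qHTS, compounds (final up to 46 uM) act on CHO-M1 cells that are then activated through the M1 receptor with carbachol, in pH 7.4 buffer containing 50 mM LiCl, for 30 min. IP1 accumulation is quantified by the IP-One immunoassay.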
* hit, by the source's call; u = inconclusive; x = no result shown; [ ] = another dose, or the depositor's remark. This is a sample that favours compounds with a hit; in the whole collection about 11% have one here. Unless noted, calls follow the shape of the dose curve; as a rule, active = well fitted inhibition curve with a large enough effect (not every such curve was filed as active); inconclusive = small, poorly fitted or top-dose-only effect, or another doubt; inactive = no such curve, though single readings can be large or run the other way. Unless noted, % is scaled to controls: 0 for no effect and ±100 for the full control effect.

SMILES | IMPase Li cell | HPGD block | PNC assembly inh | ALDH1A1 block | IMPase inh
CN(C)CCCN1C(=O)c2cccc3c(Br)ccc(c23)C1=O | -6% | x | x | 22µM* | x
CCC(C)NC(=O)Cn1c(=O)n(CCCCCC(=O)Nc2ccccc2)c(=O)c2sccc21 (configuration not stated) | -4% | -16% | -21 | 2% | x
O=C(CSc1nc2cc(Cl)ccc2c(=O)n1Cc1ccco1)Nc1ccc(S(=O)(=O)N2CCOCC2)cc1 | 4% | -9% | 42 | 7.9µM* | x
O=C(Cn1nc(Cl)nc1Cl)c1ccc2c(c1)OCCO2 | -5%[38.3 µM] | -5% | 54 | 1.1µM* | -13
O=C(COC(=O)c1ccc(S(=O)(=O)N2CCCC2)cc1)Nc1ccc(N2CCOCC2)cc1 | -6% | x | x | -11% | x
C#CCn1c(S(=O)(=O)Cc2ccc(F)cc2)nc(-c2ccccc2)c1-c1ccccc1 | -2%[38.3 µM] | -11% | -106* | 5% | 9
N/N=c1\sc2ccccc2n1-c1ccccc1 | -5%[38.3 µM] | -19% | 15 | u | 6
COc1ccc(NC(=S)N/C(=N/CS(=O)(=O)c2ccccc2)c2ccccc2)cc1 | -2% | -4% | u | 1% | 8
CC(=O)N=C(N)Sc1nc2ccccc2[nH]1 | 13% | -17% | -100* | -3% | -9
Cc1nc(SCC(=O)O)c2oc3ccccc3c2n1 | -7%[38.3 µM] | 18µM* | -15 | 2% | 3
O=C(CCNC(=O)c1ccccc1Cl)Nc1nc(-c2ccc3ccccc3c2)cs1 | 4% | u | 31 | u | x
O=C(CN1CCN(c2ccc(O)cc2)CC1)Nc1ccc2c(c1)OCCO2 | 5% | x | x | 9.5µM* | x
COc1ccc(S(=O)(=O)N2CCSC2c2ccccc2)cc1 (configuration not stated) | 14%[38.3 µM] | -19% | 30 | 25µM* | -1
COC(=O)c1c(-c2ccc(OC)c(OC)c2)csc1N | 54%[38.3 µM] | 28µM* | -15 | 4µM* | 1
CC(=O)Nc1cccc(NC(=O)CSc2nc(C)c(C)c(C)c2C#N)c1 | 3%[38.3 µM] | u | -28 | 10µM* | 5
COc1ccc(C2=NN(c3ccccc3)C(=O)/C2=C\c2ccc(O)c(OC)c2)cc1 | 27% | x | x | 20µM* | x
O=C(NCc1ccc2c(c1)OCO2)NC1CCCCC1 | 5% | x | x | -4% | x
NC(=S)N1OC[C@@H]2COc3ccc4ccccc4c3[C@@H]21 | 26% | x | x | 13µM* | x
Cc1cc(C)nc(SC2CCCCC2NS(=O)(=O)c2ccccc2)n1 (configuration not stated) | 1% | -11% | 32 | -15% | x
CC1CCN(C(=O)c2c(NC(=O)c3ccccc3F)sc3c2CCC(C(C)(C)C)C3)CC1 (configuration not stated) | x | x | x | x | 4
COc1ccc(C(C#N)N2CCC(c3ccccc3)=N2)cc1OC (configuration not stated) | 3% | x | x | 2.2µM* | x
CC1=C(C(=O)OC(C)C)C(c2coc3ccccc3c2=O)C2=C(CCCC2=O)N1 (configuration not stated) | -3%[38.3 µM] | 0% | -81* | 7% | 2
COC(=O)[C@@]1(Cc2ccccc2)[C@H]2c3cc(C(=O)N(C)C)n(Cc4cc(F)c(F)c(F)c4)c3C[C@H]2CN1C(=O)c1ccccc1 | 20% | -12% | x | -5% | x
CCN(CC)S(=O)(=O)c1ccc(-c2nnc(SCC(C)=O)o2)cc1 | -12%[38.3 µM] | -21% | u | u | -3
CCCCc1nc2c(c3c1C[C@H](C)OC3)CN(C(=O)N[C@@H](C)c1ccccc1)CC2 | -3% | -7% | x | 15%[13.5 µM] | x
SMILES | IMPase Li cell | HPGD block | PNC assembly inh | ALDH1A1 block | IMPase inh
O=[N+]([O-])c1cc(/C=N\Nc2nccs2)ccc1O | 25%[38.3 µM] | 8.9µM* | -11 | u | 5
C/C=C/CSc1nc2c(c(=O)[nH]c(=O)n2C)n1Cc1ccc(C)cc1 | 29%[38.3 µM] | 18µM* | 26 | 10µM* | 6
Cc1nc2c(=O)[nH]c(=S)n(C)c2nc1C | -1% | 10µM* | -114* | 7.1µM* | x
CC(C)Cc1nnc(NC(=O)Cc2ccccc2[N+](=O)[O-])s1 | 3% | 32µM* | u | u | x
CC1CCC(NC(=O)c2ccc(CNc3c(NC4CCCCC4)c(=O)c3=O)cc2)CC1 (configuration not stated) | -1% | u | 23 | u | x
CC1CN(C(=O)c2ccc3c(c2)OCO3)CC(C)O1 (configuration not stated) | 17%[38.3 µM] | 25µM* | u | 13% | -3
Cc1c(Cl)ccc2c1NC(=O)C21NC(CCC(N)=O)[C@H]2C(=O)N(c3ccc(Cl)cc3)C(=O)[C@H]21 (some centres not stated) | -2%[38.3 µM] | -25% | 9 | 8.9µM* | 1
CCc1ccc(NS(=O)(=O)c2ccc(Cl)cc2OC)cc1 | x | -10% | x | 1% | x
N#Cc1ccc(CSc2nnc(-c3cccs3)n2-c2ccccc2)cc1 | 46%[38.3 µM] | -3% | u | -4% | 17
CCCSc1nnc(-c2cnn(-c3ccccc3)c2-n2cccc2)n1C | 33%[38.3 µM] | 18µM* | 24 | u | 5
Cc1ccccc1Cn1c(O)c(N=NC(=S)Nc2ccccc2F)c2ccccc21 | -1% | x | x | 32µM* | x
COC(=O)c1sccc1NC(=O)c1ccncc1 | -9%[38.3 µM] | -18% | 21 | -4% | -7
O=C(CN1C(=O)C2(OCCO2)c2ccccc21)c1ccc(Br)cc1 | x | x | u | 14µM* | 5
Cc1ccccc1OCC(=O)Nc1ccccc1N1CCC(C)CC1 | 14% | x | x | -1% | x
CCOCC(=O)N1CCc2ccccc21 | 16%[38.3 µM] | -1% | 55 | 3.5µM* | -7
CC(C)CC(=O)NC(=S)Nc1ccccc1F | -12%[38.3 µM] | 20µM* | -15 | -4% | 9
COc1ccc(-c2cnn3c4c(c(C)nc23)CCN4C(C)C)cc1OC | -19% | -6% | 12 | u | 19
CCSc1ccccc1C(=O)N=C1NC(=O)CC2C(=O)NCCN12 (configuration not stated) | -10% | x | x | -6% | x
O=C(NCc1ccco1)C1CCCN(S(=O)(=O)c2ccc(-n3cnnn3)cc2)C1 (configuration not stated) | -12%[38.3 µM] | -14% | 9 | 25µM* | -8
Cc1c(Cl)cccc1NC(=O)CC1SCCNC1=O (configuration not stated) | 33%[38.3 µM] | -1% | -10 | 0% | 1
Cc1cccc(C)c1NC(=O)CSc1ncnc2nc[nH]c12 | 0% | -11% | u | 6% | 1
COc1ccc(C(=O)N2CCC3(CC2)CN(c2ccccc2)C3)cc1 | 0% | -7% | x | -16% | x
COc1cc(SC#N)ccc1N=Cc1c(C)[nH]n(-c2ccc(C)c(C)c2)c1=O | 2% | -15% | -3 | 0.28µM* | x
COC(=O)c1sc(N2C(=O)c3oc4cc(C)c(C)cc4c(=O)c3C2c2ccccc2F)nc1C (configuration not stated) | x | x | x | x | -3
Cn1cnnc1SCC(=O)c1cc2ccccc2oc1=O | 7%[38.3 µM] | u | -5 | 10µM* | 5
COc1cc(SC#N)ccc1N=Cc1c(C)[nH]n(-c2ccc(Cl)cc2)c1=O | 14%[38.3 µM] | -20% | 23 | 2.5µM* | 7
COc1cccc(-n2c(SCC(=O)OC(C)C)nnc2-c2cccnc2)c1 | -5%[38.3 µM] | 22µM* | u | -6% | 3
O=C(COc1ccccc1)NN1C(=O)CSC1=S | -5% | x | x | 0% | x
CC(O)CN1C(=O)C(CC(=O)Nc2ccc(Cl)cc2)SC1=Nc1ccccc1 (configuration not stated) | 28%[38.3 µM] | -14% | -24 | 22µM* | -2
